Screens: PubChem, National Center for Advancing Translational Sciences (NCATS)
Sampled rows, rich in hits. Any-hit rate of the full collection: about 1.4%.
AMA1 RON2 block = inhibitors of Plasmodium falciparum AMA1-RON2 interaction; AlphaScreen AMA1-biotinylated RON2 peptide binding; AID 720542; 360,000 tested, 0.2% active; Potency, µM (highest dose often 58.2 µM), most hits filed as inhibitors; note: nearly all actives have a fitted effect of over 45% in size
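AMA1 (3D7) with his tag at 25 nM final met compounds first, then biotinylated RON2 peptide at 25 nM; detection used donor plus acceptor beads, 10 µg/mL apiece, read by AlphaScreen after 30 min at room temperature.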
Vaccinia mCherry = inhibitors of vaccinia virus infection (mCherry reporter signal); Vaccinia virus mCherry reporter infection, fluorescence; Potency, µM (top dose mostly 36.5 µM), usual class: inhibitors; 310,000 tested, 0.63% active; AID 720579; calls by dose curve; tested in A549 cells; note: nearly all actives have a fitted effect of over 35% in size
SARS PLP yeast = SARS-CoV PLP inhibition in yeast; Potency, µM (titrated, usually from 32.9 µM), most hits filed as activators; S. cerevisiae expressing SARS-CoV PLpro, growth rescue; 330,000 tested, 0.19% active; calls by dose curve; note: nearly all actives have a fitted effect of over 55% in size
AmpC no deterg = inhibitors of E. coli AmpC beta-lactamase without detergent | 330,000 tested, 0.52% active | P00811 | Potency, µM (titrated, usually from 57.1 µM), most hits filed as inhibitors | AmpC nitrocefin hydrolysis, absorbance 480 nm, 0.0001% Triton; note: nearly all actives have a fitted effect of over 20% in size
Target sequence (P00811 whole entry, looked up): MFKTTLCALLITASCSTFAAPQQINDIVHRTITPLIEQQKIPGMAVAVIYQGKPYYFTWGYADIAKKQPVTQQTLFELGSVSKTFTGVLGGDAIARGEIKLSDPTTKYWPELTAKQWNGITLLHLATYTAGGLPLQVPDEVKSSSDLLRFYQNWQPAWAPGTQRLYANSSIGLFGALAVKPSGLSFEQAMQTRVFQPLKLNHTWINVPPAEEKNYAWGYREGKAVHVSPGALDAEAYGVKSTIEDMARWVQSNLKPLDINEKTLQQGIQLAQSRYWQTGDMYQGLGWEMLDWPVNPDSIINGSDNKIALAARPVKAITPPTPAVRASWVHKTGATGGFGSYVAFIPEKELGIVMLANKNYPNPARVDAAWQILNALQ
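20 mM phosphate pH 7.0 + 0.01% (detergent screen) or 0.0001% Triton X-100; 5.3 nM AmpC reagent; cpd preinc 15 min RT; nitrocefin (800 uM stock) to start; A480 q20 s × 4 min; Activity was normalised to no-enzyme and no-compound control wells.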
VACV Venus inh = inhibitors of vaccinia virus (Venus reporter) | Vaccinia virus Venus reporter expression, fluorescence | Potency, µM (series often up to 36.5 µM), hits mostly inhibitors | 330,000 tested, 0.46% active; calls by dose curve; tested in A549 cells; note: nearly all actives have a fitted effect of over 30% in size
AmpC detergent = AmpC beta-lactamase inhibition with detergent present; P00811; AmpC hydrolysis of nitrocefin, absorbance 480 nm, 0.01% Triton; Potency, µM (titrated, usually from 114 µM), usual class: inhibitors; 370,000 tested, 0.041% active; note: nearly all actives have a fitted effect of over 25% in size
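AmpC (5.3 nM in the dispensed reagent) in 20 mM phosphate pH 7.0 with 0.01% (detergent screen) or 0.0001% Triton X-100 was preincubated with compounds for 15 min at room temperature. Nitrocefin was then added from an 800 uM solution, and hydrolysis was followed at 480 nm.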
A number is an active result; – = inactive; ? = inconclusive; · = no result shown; [ ] = dose if it differs, or a comment. Unless noted, calls come from the whole dose curve; as a rule, active = well fitted curve in the direction sought with a large enough effect; inconclusive = small, poorly fitted or top-dose-only effect, or another doubt; inactive = no such curve, though single readings can be large; an effect the other way counts as inactive or inconclusive.

SMILES	AMA1 RON2 block	Vaccinia mCherry	SARS PLP yeast	AmpC no deterg	VACV Venus inh	AmpC detergent
CN1CCN(S(=O)(=O)c2cnc(Cl)c(Br)c2)CC1	–	13µM	–	–	?	–
CCS(=O)(=O)c1ccc2oc(SCC(=O)NCCc3ccccc3)nc2c1	–	13µM	–	–[2.29 µM]	?	–
CN(C)CCCn1cnc2c(c1=N)C(c1ccccc1)c1ccc3ccccc3c1O2 (stereo not drawn)	–	?	–	–	17.8µM	–
Cc1cc(N/N=C/c2ccc(O)c(C)c2O)nc(-c2ccccc2O)n1	–	10µM	–	–	13µM	–
COCCCNC(=O)CC1Oc2ccccc2NC1=O (stereo not drawn)	–	–	–	10µM	–	?
Cc1ccc(C)c(CNC(=O)c2ccc3c(c2)nc2n3CCCCC2)c1	·	–	·	·	–	–
Cc1ccc(NC(=O)c2ccc(NC(=O)c3ccccc3)cc2)cc1C	–	?	–	–	10µM	–
Cc1ccc(C(=O)N2CCN(c3cc4c(cc3[N+](=O)[O-])n(C)c(=O)n4C)CC2)cc1	–	–	8.9µM	–	–	–
CCCOc1ccc(-c2cnc(N)s2)cc1	–	4.5µM	–	–	5µM	–
CC(=O)c1cccc(Nc2nc(-c3ccccc3)cs2)c1	–	–	–	–	?	–
CCC(=O)N1CCN(c2ccc(NC(=O)c3cc4ccccc4o3)cc2Cl)CC1	–	?	–	–	11.2µM	–
O=C(NC1CCCc2ccccc21)c1ccc(=O)[nH]c1 (stereo not drawn)	–	–	–	–	–	–
Cc1cccc(C(=O)Nc2ccc(S(=O)(=O)N3CCC(c4nc5ccccc5s4)CC3)cc2)c1	·	–	·	·	–	–
COc1ccc(CC(=O)Nc2cccc(-c3nnc(-c4ccc(C)cc4)o3)c2)cc1OC	–	–	–	–	–	–
O=C(NCc1nnc2n1CCN(Cc1cc3c(cc1Cl)OCO3)CC2)C1CCOC1 (stereo not drawn)	·	–	·	·	–	·
CC(=O)c1c(C)[nH]c(C(=O)OC(C)C(=O)Nc2cc(S(=O)(=O)N3CCCCC3)ccc2Cl)c1C (stereo not drawn)	–	–	–	7.9µM	–	–
COc1ccc(-c2nc3nc(C)cc(Nc4cccc(C(F)(F)F)c4)n3n2)cc1	·	–	–	–	–	–
O=C(O)c1ccc2c(c1)C(=O)N(c1ccc(Cl)cn1)C2=O	–	–	–	0.631µM	–	?
O=C(Nc1ccncc1)c1c(F)c(F)c(F)c(F)c1F	–	6.31µM	–	–	?	–
COC(=O)c1ccccc1-c1cc(C)cc2c1OC(CNC(=O)c1ccn(C)n1)C2 (stereo not drawn)	·	–	·	·	–	·
CC[C@]12c3[nH]c4cc(-c5ccco5)ccc4c3CCN1C(=O)[C@@H](CC(=O)NCc1cccc(C(F)(F)F)c1)C[C@@H]2C(=O)N1CCN(C(=O)C2CC2)CC1	–	?	–	–	?	·
Clc1nc(NCC2CCCO2)c2[nH]cnc2n1 (stereo not drawn)	·	–	·	·	–	·
CCCCN=C[C@]12CCC(O)CC1(O)CCC1[C@@H]2CC[C@]2(C)[C@H](C3C=CC(=O)O3)CCC12O (stereo partly drawn)	–	0.316µM	–	–	0.316µM	–
CCCCC[C@H]1CCCCC[C@@H](O)C[C@@H](O)[C@@H](O)/C=C/C(=O)O1	–	–	·	·	–	·
COc1ccc(CC(=O)Nc2cccc(-c3nnc(-c4ccccc4)o3)c2)cc1OC	–	11µM	–	–	?	–
SMILES	AMA1 RON2 block	Vaccinia mCherry	SARS PLP yeast	AmpC no deterg	VACV Venus inh	AmpC detergent
CC12CCC3C(CCC4(O)CC(O)CCC34C=NO)C1(O)CCC2C1=COC(=O)C1 (stereo not drawn)	–	31.6µM	·	·	0.398µM	·
COc1ccc(CN(C)C[C@@H]2OCCCC[C@H](C)Oc3ccc(NC(=O)Cc4ccccc4)cc3C(=O)N([C@@H](C)CO)C[C@@H]2C)cc1	–	–	·	·	–	·
CCN(CC)c1ccc(/C=N/NC(=O)OC)c(O)c1	–	·	–	–	–	–
COC(=O)CS(=O)(=O)c1ccc2c(c1)CC(=O)N2	–	·	–	0.14µM	–	–
O=C(Nc1ccc(-c2csc(Nc3cccc(C(F)(F)F)c3)n2)cc1)c1ccccc1	–	?	–	–	?	–
Oc1[nH]c2ccccc2c1N=NC(=S)NCCc1ccccc1	–	–	–	25µM	–	?
COc1cc(=O)n2c(c1C(=O)N(C)Cc1nonc1C)CCN(C(=O)c1cc(C)cc(C)c1)CC2	·	–	·	·	–	·
CN1CCN(C(=O)c2ccc3c(c2)N(Cc2ccc(Cl)cc2)C(=O)c2ccccc2S3(=O)=O)CC1	·	–	·	·	–	–
O=C(NCC1Cc2cc(-c3cncnc3)cc(Cl)c2O1)c1cccc(Cn2cccn2)c1 (stereo not drawn)	·	–	·	·	–	·
COc1ccc(C(=O)Nc2ccc(NC(=O)c3cccs3)cc2)cc1[N+](=O)[O-]	–	–	–	–	–	–
CCOc1cc(CNCCc2ccc(S(N)(=O)=O)cc2)ccc1OCc1ccc(Cl)cc1	–	·	?	–	11µM	?
CC1CN(C(=O)c2cc3c(=O)n4ccccc4nc3n2C)CC(C)O1 (stereo not drawn)	11µM	–	–	–	–	–
Cc1ccccc1OCC(O)Cn1c(=N)n(Cc2ccccc2)c2ccccc21 (stereo not drawn)	–	10µM	–	–	11µM	–
COc1ccc(Oc2nc(-c3cccnc3)nc3ccccc23)cc1	–	–[7.34 µM]	–	–	–[7.34 µM]	–
COCC(=O)Nc1cc(C(=O)N2CCCC(C(N)=O)C2)cc2nc(-c3ccccc3)n(C)c12 (stereo not drawn)	·	–	·	·	–	·
CCCCC(CC)COC(=O)c1ccc(N(C)C)cc1 (stereo not drawn)	–	–	–	–	–	–
CC(O)(c1ccccc1)[N+]1(CC(=O)c2ccccc2)C=CC=C1 (stereo not drawn)	·	–	·	·	–	·
CCCCN=C1NN=C(c2cc3ccccc3o2)CS1	–	–	–	14.1µM	–	–
COc1ccc(O)c(CN2CCOc3c(cc(-c4cccc(OC)n4)cc3OC)C2)c1	·	–	·	·	–	·
CCNc1nc(NCC)nc(N/N=C/c2ccc(N(C)C)cc2)n1	–	–	–	–	–	–
O=C(CCl)Nc1cccc(-c2cnc3ccccc3n2)c1	–	11µM	?	–	?	–
Oc1ccc(C[C@H]2CNCCN2CCc2cc(C(F)(F)F)cc(C(F)(F)F)c2)cc1	–	–	–	–	–	?
